We go through one sequence from article PMC7862700, “An all-to-all approach to the identification of sequence-specific readers for epigenetic DNA modifications on cytosine”.

Assay in all cases: DAPPL (digital affinity profiling via proximity ligation, sequencing); 10 mM Tris-HCl pH 7.5, 50 mM NaCl, 1 mM DTT, 4% glycerol, room temperature, 30 min; GST-TFs on glutathione beads, 16-mer random dsDNA library, 0.1% formaldehyde crosslink after washing; high values mean tight binding
Test [1] has as its target T1, FEV (Homo sapiens, UniProt Q99581 1-238).
T1 sequence: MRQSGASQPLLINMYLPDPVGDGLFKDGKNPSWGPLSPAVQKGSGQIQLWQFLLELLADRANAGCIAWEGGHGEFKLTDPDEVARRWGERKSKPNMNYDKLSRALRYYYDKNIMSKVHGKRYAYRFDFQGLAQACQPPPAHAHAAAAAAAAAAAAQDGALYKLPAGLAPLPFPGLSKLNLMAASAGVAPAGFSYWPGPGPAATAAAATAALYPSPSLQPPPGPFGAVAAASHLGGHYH
The following applies: protein: recombinant; tags: N-terminal GST; dsDNA, one strand shown. In outline:
(§1)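 Binding signal is each hexamer's read frequency for a factor divided by its frequency in the tag-only sample. The factors were GST-fused human transcription factors from yeast, captured on glutathione beads, DNA-barcoded and pooled with that sample. Pools were incubated with 200 nmole of a random double-stranded 16-mer DNA library in Tris/NaCl/DTT/glycerol buffer at room temperature for 30 min, then washed, crosslinked with 0.1% formaldehyde, proximity-ligated with BsaI/T4 ligase (1 h, 37 °C), PCR-amplified and sequenced on an Illumina NextSeq500.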

Test [2] addresses ETV5 (Homo sapiens, UniProt P41161 1-510). The following applies: protein: recombinant; tags: N-terminal GST; dsDNA, one strand shown. The essentials: as §1
Test [3] has as its target HSF1 (Homo sapiens, UniProt Q00613 1-529). The following applies: protein: recombinant; tags: N-terminal GST; chain copies: 3; dsDNA, one strand shown. The essentials:
as §1

In test [4] the target is T2, SPIC (Homo sapiens, UniProt Q8N5J4 1-248).
T2 sequence: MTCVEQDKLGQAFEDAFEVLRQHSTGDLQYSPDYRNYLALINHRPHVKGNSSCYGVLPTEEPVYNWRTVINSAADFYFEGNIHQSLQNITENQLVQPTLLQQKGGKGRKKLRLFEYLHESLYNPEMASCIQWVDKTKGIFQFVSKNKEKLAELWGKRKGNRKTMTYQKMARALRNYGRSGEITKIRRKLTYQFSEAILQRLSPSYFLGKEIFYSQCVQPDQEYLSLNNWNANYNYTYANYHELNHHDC
The following applies: protein: recombinant; tags: N-terminal GST; dsDNA, one strand shown. The essentials: as §1

The target of test [5] is ELF4 (Homo sapiens, UniProt Q99607 1-663). The following applies: protein: recombinant; tags: N-terminal GST; dsDNA, one strand shown. The essentials:
as §1

Test [6] concerns the target T3, ELK4 (Homo sapiens, UniProt P28324-2 1-405).
T3 sequence: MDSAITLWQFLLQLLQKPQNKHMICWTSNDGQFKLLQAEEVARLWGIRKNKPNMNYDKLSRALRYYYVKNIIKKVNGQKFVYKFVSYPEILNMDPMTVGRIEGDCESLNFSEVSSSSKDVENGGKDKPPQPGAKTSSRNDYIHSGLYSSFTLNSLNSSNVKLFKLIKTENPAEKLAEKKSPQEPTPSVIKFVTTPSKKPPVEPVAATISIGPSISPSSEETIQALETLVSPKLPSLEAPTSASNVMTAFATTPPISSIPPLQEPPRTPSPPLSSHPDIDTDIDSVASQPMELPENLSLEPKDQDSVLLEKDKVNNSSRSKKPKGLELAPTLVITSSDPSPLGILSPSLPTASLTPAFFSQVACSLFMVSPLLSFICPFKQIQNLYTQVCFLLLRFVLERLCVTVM
To be noted: protein: recombinant; tags: N-terminal GST; dsDNA, one strand shown. In outline:
as §1

In test [7] the target is T4, ETV2 (Homo sapiens, UniProt O00321 1-342).
T4 sequence: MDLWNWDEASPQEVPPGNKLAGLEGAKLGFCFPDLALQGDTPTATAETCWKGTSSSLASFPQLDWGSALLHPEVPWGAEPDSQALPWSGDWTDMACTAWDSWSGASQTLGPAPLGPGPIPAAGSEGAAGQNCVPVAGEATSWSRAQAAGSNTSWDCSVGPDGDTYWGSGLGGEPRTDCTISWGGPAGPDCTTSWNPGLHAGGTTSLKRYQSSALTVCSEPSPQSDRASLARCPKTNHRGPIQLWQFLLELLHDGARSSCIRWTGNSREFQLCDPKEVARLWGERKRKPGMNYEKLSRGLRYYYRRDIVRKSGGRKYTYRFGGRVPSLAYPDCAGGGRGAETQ
The following applies: protein: recombinant; tags: N-terminal GST; dsDNA, one strand shown. In outline:
as §1

Test [8] concerns the target T5, ELF3 (Homo sapiens, UniProt P78545 1-371).
T5 sequence: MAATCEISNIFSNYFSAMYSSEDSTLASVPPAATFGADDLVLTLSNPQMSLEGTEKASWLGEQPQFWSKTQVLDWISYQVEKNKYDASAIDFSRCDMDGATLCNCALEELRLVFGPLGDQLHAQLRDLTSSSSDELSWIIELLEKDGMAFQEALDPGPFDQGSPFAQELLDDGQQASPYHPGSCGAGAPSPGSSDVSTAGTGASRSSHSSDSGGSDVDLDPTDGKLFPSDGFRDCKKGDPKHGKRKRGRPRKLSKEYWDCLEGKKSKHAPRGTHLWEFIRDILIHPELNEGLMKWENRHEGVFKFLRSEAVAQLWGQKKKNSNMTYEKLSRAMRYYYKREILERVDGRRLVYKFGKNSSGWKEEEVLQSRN
The following applies: protein: recombinant; tags: N-terminal GST; dsDNA, one strand shown. The essentials:
as §1

Test [9] has as its target CRX (Homo sapiens, UniProt O43186 1-299). The following applies: protein: recombinant; tags: N-terminal GST; dsDNA, one strand shown. In outline:
as §1

Test [10] deals with ETV1 (Homo sapiens, UniProt P50549 1-477). The following applies: protein: recombinant; tags: N-terminal GST; dsDNA, one strand shown. In outline: as §1
Chain of ETV1 (P50549 whole entry): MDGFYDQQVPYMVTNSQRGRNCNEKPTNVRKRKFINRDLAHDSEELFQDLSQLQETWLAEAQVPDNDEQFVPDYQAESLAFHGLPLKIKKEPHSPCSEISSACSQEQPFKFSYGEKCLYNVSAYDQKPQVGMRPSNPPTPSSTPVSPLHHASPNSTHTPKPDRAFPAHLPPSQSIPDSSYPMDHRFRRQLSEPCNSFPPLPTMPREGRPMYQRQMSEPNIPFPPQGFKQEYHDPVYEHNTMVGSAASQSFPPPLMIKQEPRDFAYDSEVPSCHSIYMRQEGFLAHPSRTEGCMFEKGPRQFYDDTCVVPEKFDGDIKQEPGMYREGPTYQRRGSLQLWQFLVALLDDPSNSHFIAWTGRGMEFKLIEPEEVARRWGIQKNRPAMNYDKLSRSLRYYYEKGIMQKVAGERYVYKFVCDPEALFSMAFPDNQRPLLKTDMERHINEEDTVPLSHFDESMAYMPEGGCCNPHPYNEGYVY
The target in test [11] is T6, ERF (Homo sapiens, UniProt P50548 1-548).
T6 sequence: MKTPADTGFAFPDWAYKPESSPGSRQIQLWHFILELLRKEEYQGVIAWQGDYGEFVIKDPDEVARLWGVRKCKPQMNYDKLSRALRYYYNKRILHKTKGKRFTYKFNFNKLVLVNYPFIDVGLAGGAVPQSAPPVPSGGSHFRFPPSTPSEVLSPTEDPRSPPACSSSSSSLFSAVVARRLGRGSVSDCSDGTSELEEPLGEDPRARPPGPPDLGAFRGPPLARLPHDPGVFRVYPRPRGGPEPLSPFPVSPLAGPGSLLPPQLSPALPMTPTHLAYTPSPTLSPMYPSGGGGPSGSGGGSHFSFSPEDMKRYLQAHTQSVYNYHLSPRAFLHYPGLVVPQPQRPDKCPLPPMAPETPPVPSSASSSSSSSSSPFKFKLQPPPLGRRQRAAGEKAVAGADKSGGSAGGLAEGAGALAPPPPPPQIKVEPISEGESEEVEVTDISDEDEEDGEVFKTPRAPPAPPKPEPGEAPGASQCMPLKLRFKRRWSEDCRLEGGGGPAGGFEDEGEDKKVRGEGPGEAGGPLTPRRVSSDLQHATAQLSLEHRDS
To be noted: protein: recombinant; tags: N-terminal GST; dsDNA, one strand shown. In outline: as §1

Test [12] has as its target T7, ETV3L (Homo sapiens, UniProt Q6ZN32 1-361).
T7 sequence: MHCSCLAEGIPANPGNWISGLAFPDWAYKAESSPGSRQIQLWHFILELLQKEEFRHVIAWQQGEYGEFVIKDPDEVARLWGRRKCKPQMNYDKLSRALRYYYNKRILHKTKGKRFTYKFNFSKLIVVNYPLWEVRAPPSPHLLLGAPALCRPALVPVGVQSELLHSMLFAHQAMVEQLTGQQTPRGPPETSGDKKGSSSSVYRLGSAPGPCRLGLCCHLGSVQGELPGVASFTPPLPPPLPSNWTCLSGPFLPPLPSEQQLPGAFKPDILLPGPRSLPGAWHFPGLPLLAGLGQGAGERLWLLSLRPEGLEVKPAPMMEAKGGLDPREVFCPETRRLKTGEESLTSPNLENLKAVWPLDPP
The following applies: protein: recombinant; tags: N-terminal GST; dsDNA, one strand shown. In outline:
as §1

Test [13] addresses T8, ETS2 (Homo sapiens, UniProt P15036 1-469).
T8 sequence: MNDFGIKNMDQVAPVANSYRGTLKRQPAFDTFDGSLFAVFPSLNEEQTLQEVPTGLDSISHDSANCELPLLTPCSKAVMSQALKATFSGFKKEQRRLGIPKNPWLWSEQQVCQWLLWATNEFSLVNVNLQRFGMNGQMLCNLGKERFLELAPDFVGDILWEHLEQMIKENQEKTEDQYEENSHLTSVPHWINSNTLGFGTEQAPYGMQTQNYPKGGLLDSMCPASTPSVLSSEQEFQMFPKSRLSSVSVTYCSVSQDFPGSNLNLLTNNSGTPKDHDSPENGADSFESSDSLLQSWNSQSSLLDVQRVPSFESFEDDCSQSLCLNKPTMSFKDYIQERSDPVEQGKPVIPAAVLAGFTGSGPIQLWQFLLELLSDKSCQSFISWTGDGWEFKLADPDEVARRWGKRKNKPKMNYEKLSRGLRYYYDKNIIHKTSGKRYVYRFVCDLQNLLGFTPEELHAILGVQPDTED
The following applies: protein: recombinant; tags: N-terminal GST; dsDNA, one strand shown. The essentials:
as §1

Test [14] concerns the target T9, SPDEF (Homo sapiens, UniProt O95238 1-335).
T9 sequence: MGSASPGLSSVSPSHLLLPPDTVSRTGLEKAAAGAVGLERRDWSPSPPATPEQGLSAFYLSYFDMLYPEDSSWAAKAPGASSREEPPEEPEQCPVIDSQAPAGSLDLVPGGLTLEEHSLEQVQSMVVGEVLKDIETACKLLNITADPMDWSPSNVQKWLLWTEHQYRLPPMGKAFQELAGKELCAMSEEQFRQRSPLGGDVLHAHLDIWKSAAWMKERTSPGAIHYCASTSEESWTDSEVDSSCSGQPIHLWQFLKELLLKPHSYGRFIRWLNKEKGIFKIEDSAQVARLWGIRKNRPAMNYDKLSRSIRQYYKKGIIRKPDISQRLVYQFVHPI
The following applies: protein: recombinant; tags: N-terminal GST; dsDNA, one strand shown. In outline:
as §1

The target of test [15] is T10, ETV7 (Homo sapiens, UniProt Q9Y603 1-341).
T10 sequence: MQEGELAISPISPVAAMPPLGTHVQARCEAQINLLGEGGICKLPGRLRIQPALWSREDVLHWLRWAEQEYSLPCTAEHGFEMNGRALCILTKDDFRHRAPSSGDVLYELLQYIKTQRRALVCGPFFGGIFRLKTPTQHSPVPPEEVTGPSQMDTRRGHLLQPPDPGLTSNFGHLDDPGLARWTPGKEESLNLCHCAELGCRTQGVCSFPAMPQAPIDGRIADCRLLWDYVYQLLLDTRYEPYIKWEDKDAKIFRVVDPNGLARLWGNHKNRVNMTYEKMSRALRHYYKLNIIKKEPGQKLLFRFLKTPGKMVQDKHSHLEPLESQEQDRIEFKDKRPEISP
The following applies: protein: recombinant; tags: N-terminal GST; dsDNA, one strand shown. The essentials:
as §1

Test [16] deals with T11, ELF5 (Homo sapiens, UniProt Q9UKW6-2 1-255).
T11 sequence: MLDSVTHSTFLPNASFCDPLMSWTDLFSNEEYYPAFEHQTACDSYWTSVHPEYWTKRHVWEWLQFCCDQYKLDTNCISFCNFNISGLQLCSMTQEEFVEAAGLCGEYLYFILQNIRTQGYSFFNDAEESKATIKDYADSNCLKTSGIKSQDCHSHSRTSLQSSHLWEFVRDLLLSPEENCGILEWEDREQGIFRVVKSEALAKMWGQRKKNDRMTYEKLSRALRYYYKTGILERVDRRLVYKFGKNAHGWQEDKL
The following applies: protein: recombinant; tags: N-terminal GST; dsDNA, one strand shown. In outline:
as §1

Test [17] addresses T12, ETV3 (Homo sapiens, UniProt P41162-2 1-143).
T12 sequence: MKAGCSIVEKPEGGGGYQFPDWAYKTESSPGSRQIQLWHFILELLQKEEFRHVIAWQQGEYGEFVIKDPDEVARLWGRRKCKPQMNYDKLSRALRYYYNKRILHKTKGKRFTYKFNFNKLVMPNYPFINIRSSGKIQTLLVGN
To be noted: protein: recombinant; tags: N-terminal GST; dsDNA, one strand shown. The essentials: as §1

Test [18] concerns the target ETV6 (Homo sapiens, UniProt P41212 1-452). The following applies: protein: recombinant; tags: N-terminal GST; dsDNA, one strand shown. In outline:
as §1

Chain of ETV6 (P41212 whole entry): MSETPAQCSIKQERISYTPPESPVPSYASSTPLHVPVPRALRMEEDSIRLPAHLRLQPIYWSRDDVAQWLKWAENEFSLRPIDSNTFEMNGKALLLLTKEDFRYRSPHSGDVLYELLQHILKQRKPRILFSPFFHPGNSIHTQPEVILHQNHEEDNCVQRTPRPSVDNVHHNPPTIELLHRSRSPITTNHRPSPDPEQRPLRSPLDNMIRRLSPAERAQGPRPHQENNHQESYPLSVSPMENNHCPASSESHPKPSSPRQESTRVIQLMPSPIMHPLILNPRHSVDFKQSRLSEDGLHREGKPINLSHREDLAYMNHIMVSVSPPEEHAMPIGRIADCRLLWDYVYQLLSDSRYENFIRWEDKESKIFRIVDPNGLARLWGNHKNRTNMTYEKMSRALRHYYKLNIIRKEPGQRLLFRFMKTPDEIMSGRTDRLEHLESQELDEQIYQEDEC
Chain of HSF1 (Q00613 whole entry): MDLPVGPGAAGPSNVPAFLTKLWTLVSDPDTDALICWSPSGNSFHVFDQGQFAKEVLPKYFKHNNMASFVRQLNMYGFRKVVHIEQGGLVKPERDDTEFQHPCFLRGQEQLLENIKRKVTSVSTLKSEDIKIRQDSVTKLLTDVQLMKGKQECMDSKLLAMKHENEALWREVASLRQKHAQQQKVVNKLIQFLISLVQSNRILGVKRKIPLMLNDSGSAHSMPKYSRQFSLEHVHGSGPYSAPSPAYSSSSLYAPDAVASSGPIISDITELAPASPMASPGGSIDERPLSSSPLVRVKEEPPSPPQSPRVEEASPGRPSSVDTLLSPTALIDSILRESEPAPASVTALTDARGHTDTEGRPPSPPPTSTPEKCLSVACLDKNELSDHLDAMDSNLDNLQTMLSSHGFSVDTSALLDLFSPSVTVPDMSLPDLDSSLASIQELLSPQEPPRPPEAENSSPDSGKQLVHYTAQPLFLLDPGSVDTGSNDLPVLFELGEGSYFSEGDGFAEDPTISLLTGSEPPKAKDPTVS
Chain of ELF4 (Q99607 whole entry): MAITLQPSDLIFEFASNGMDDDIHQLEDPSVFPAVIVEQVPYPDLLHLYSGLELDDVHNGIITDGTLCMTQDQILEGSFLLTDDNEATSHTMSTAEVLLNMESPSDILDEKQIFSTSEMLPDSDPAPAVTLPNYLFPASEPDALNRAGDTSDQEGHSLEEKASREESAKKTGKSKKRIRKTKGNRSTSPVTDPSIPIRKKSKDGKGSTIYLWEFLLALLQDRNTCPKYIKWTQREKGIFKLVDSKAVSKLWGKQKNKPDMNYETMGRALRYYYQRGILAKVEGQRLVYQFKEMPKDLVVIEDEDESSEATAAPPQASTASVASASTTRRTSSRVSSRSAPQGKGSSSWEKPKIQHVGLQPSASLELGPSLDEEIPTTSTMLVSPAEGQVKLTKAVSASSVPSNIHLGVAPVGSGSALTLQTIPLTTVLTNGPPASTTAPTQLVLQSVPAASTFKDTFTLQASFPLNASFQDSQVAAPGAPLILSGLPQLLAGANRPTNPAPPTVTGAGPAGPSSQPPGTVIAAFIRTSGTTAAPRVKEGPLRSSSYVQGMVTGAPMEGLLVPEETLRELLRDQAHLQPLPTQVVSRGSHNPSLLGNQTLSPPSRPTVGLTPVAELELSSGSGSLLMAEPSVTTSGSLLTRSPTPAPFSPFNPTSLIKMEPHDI
Chain of ETV5 (P41161 whole entry): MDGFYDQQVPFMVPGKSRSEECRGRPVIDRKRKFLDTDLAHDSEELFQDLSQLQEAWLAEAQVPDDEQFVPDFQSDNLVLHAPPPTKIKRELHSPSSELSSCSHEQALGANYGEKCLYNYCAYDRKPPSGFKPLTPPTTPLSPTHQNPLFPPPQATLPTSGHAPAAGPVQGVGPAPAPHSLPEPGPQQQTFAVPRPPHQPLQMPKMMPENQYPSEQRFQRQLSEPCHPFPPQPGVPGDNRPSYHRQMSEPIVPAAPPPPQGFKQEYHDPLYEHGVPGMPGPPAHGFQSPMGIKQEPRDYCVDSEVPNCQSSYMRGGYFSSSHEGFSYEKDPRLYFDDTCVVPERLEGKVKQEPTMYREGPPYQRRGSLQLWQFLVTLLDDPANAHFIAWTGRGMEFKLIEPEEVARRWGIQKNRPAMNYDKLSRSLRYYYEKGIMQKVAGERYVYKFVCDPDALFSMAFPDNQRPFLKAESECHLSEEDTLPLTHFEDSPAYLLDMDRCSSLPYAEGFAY
Chain of CRX (O43186 whole entry): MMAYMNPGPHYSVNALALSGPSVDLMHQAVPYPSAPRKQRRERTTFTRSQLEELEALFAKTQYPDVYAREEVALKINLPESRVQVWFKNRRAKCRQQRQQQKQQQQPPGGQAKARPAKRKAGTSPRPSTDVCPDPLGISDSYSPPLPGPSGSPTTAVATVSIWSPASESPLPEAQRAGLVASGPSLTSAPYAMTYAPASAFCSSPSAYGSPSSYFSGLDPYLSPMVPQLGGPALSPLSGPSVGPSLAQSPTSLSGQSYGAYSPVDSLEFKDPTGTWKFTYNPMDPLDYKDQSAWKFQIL

In the case of ATTTTA, the binding signal in test [1] is 1.25 fold enrichment (6-mer frequency, TF over GST control); in test [2], 1.23 fold enrichment (6-mer frequency, TF over GST control); in test [3] it was 1.45 fold enrichment (6-mer frequency, TF over GST control); in [4] it was 1.36 fold enrichment (6-mer frequency, TF over GST control); in test [5], 1.32 fold enrichment (6-mer frequency, TF over GST control); in test [6], 1.37 fold enrichment (6-mer frequency, TF over GST control). Moreover, the binding signal was 1.29 fold enrichment (6-mer frequency, TF over GST control) in test [7]; 1.23 fold enrichment (6-mer frequency, TF over GST control) in [8]; 1.83 fold enrichment (6-mer frequency, TF over GST control) in test [9]; 1.25 fold enrichment (6-mer frequency, TF over GST control) in [10]; 1.27 fold enrichment (6-mer frequency, TF over GST control) in test [11]; 1.43 fold enrichment (6-mer frequency, TF over GST control) in test [12]. In addition, the binding signal in [13] is 1.33 fold enrichment (6-mer frequency, TF over GST control); in test [14], 1.23 fold enrichment (6-mer frequency, TF over GST control); in [15] it was 1.37 fold enrichment (6-mer frequency, TF over GST control); in test [16], 1.2 fold enrichment (6-mer frequency, TF over GST control); in test [17] it was 1.26 fold enrichment (6-mer frequency, TF over GST control); in test [18] it was 1.26 fold enrichment (6-mer frequency, TF over GST control).
